Screens deposited in PubChem by Broad Institute.
Compounds with a hit are over-represented: about 7.8% of the library has one in this group of screens.
Hedgehog inh: blocks Sonic Hedgehog signaling | inhibition, % (test concentration not listed) | 22,000 tested, 2.1% active | Shh-LIGHT2 Gli-luciferase reporter, 30 h | AID 2313;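 active = mean inhibition across valid replicates above about 65%, limit read from the data; inconclusive = mean under the limit, yet half or more replicates past it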;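 also: pathway switched on by Shh-conditioned medium diluted 1 in 25 in low serum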
PD-1 reversal: reversal of PD-1 mediated T-cell inhibition | 29,000 tested, under 10 active | primary human CD4 T cells, PD-L1 beads, CellTiter-Glo 96 h | activation, % (test concentration not listed); call rule not given here;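 also: 0% = median vehicle wells and 100% = positive control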
NOMO-1 viab: STK33 inhibitor candidate reducing NOMO-1 cell viability | NOMO-1 AML viability, CellTiter-Glo luminescence, 72 h | inhibition, % (test concentration not listed) | 37,000 tested, 7.5% active; in the data active = inhibition above about 80%; inconclusive = no clear call, values can overlap the other calls
MITF inh: MITF inhibition. TRPM1 promoter luciferase, luminescence, 24 h. 37,000 tested, 0.28% active. inhibition, % (concentration not given with the values); in the data active = inhibition above about 85%; inconclusive = no clear call, values can overlap the other calls; inactive = below about 68%;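 also: human melanocyte line stably carrying TRPM1 promoter luciferase reporter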
An asterisk follows results filed as active; ? = inconclusive; . = no result shown.

SMILES	Hedgehog inh	PD-1 reversal	NOMO-1 viab	MITF inh
CCOc1ccc(C)cc1S(=O)(=O)n1nnc2ccccc21	.	.	19	5
C[C@H]1CN([C@@H](C)CO)C(=O)c2cccc(NC(=O)C3CCCCC3)c2O[C@@H]1CN(C)Cc1ccc(Oc2ccccc2)cc1	31	.	86*	31
C[C@]12CCC3c4ccc(O)cc4CC[C@H]3C1CC[C@H]2O (some centres not stated)	5	-2	96*	13
CC(=O)N1CCc2cc(NC(=S)NCc3cccs3)ccc21	-27	0	8	-63
C[C@@H]1CN([C@H](C)CO)C(=O)Cc2cc(NC(=O)Nc3ccc(F)cc3)ccc2O[C@@H]1CN(C)S(=O)(=O)c1ccc(Cl)cc1	26	-2	6	24
CC(C)CC(NS(=O)(=O)c1cccc2nsnc12)C(=O)O (configuration not stated)	.	.	5	-16
CC(Oc1ccc(Cl)cc1Cl)C(=O)Nc1cccc(NC(=O)c2ccc(Cl)cc2Cl)c1 (configuration not stated)	.	1	17	-11
C[C@@H]1CN([C@@H](C)CO)C(=O)Cc2cc(NC(=O)Cc3ccccc3)ccc2O[C@@H]1CN(C)Cc1ccccc1	-10	1	44	-5
O=C(CSc1nc2ccccc2[nH]1)Nc1ccc(Cl)c(Br)c1	.	-4	27	8
CCN(CCS(=O)(=O)c1ccccc1)S(=O)(=O)c1ccc(C)cc1	-21	-1	-16	-5
C/C(C=Nc1c(C)n(C)n(-c2ccccc2)c1=O)=C/c1ccccc1	-16	4	4	9
Cn1c(SCC(=O)n2c3c(c4ccccc42)CCCC3)nnc1-c1ccccc1	.	1	5	-19
CO[C@@]12[C@H](COC(N)=O)C3=C(C(=O)C(C)=C(N)C3=O)N1C[C@@H]1N[C@@H]12	34	-30	142*	65
C[C@@H]1CN([C@H](C)CO)C(=O)c2cc(NC(=O)Nc3ccc4c(c3)OCO4)ccc2O[C@H]1CN(C)C(=O)Nc1ccc(C(F)(F)F)cc1	0	0	23	28
COc1ccc(S(=O)(=O)Nc2ccc3c(c2)C(=O)N([C@H](C)CO)C[C@H](C)[C@@H](CN(C)C(=O)Nc2ccc(F)cc2)OCCCC[C@@H](C)O3)cc1	74*	.	22	11
C[C@@H]1CCCCO[C@@H](CN(C)C(=O)Nc2cccc3ccccc23)[C@@H](C)CN([C@H](C)CO)C(=O)c2cc(NS(=O)(=O)c3ccc(Cl)cc3)ccc2O1	-3	.	102*	24
C[C@@H]1CN([C@H](C)CO)C(=O)Cc2cc(NC(=O)Nc3ccc4c(c3)OCO4)ccc2O[C@@H]1CN(C)Cc1ccc(Cl)c(Cl)c1	-70	0	108*	33
Cc1ccc2c(c1)c(-c1ccccc1)c(-c1ccccc1)n2CC(O)CN1CCN(CCO)CC1 (configuration not stated)	.	-8	90*	-10
COc1cc(C2c3cc(O)c(OC)cc3CC(CO)C2CO[C@@H]2O[C@H](CO)[C@@H](O)[C@H](O)[C@H]2O)ccc1O (some centres not stated)	-24	1	-6	3
COc1cccc2cc(-c3nnc(SCC(=O)Nc4cccc(Br)c4)n3C)oc12	.	-14	107*	36
COc1ccc(OC)c(C2C(C(=O)c3cccs3)C(=O)C(=O)N2Cc2cccnc2)c1 (configuration not stated)	.	.	17	-2
N#Cc1ccc2nc(C(O)C(O)c3nc4ccc(C#N)cc4[nH]3)[nH]c2c1 (configuration not stated)	-17	2	-3	5
COc1ccc(NC(=O)Nc2ccc3c(c2)CC(=O)N([C@H](C)CO)C[C@@H](C)[C@@H](CN(C)Cc2ccc(Cl)c(Cl)c2)O3)cc1	23	-3	115*	-1
COc1ccc(NC(=O)Nc2ccc3c(c2)CC(=O)N([C@H](C)CO)C[C@@H](C)[C@H](CN(C)Cc2ccc(Cl)c(Cl)c2)O3)cc1	0	.	85*	23
O=C(SCc1cccs1)c1csc(C2COc3ccccc3O2)n1 (configuration not stated)	-89	2	-8	-14
SMILES	Hedgehog inh	PD-1 reversal	NOMO-1 viab	MITF inh
CCOc1ccccc1C(=O)Oc1c(S(=O)(=O)c2ccc(C)cc2)c(C)nn1-c1ccccc1	.	.	103*	33
N#Cc1c(-c2ccc(Cl)cc2)[nH]c(SCc2ccccc2)nc1=S	5	1	11	11
NC(=O)CSc1nc2c(c(=O)n1-c1ccccc1)C1=C(CCC1)C2	-11	-1	47	16
C[C@H](CO)N1C[C@H](C)[C@@H](CN(C)CC2CCCCC2)Oc2c(NC(=O)c3nc4ccccc4s3)cccc2C1=O	-4	-7	108*	48
C[C@@H]1CN([C@H](C)CO)C(=O)c2cccc(NC(=O)Nc3ccc(F)cc3)c2O[C@@H]1CN(C)S(=O)(=O)c1ccc(F)cc1	17	0	28	-4
COc1ccc(NC(=O)Nc2cccc3c2O[C@@H](CN(C)Cc2ccc(Oc4ccccc4)cc2)[C@@H](C)CN([C@@H](C)CO)C3=O)cc1	5	-2	68	4
COc1ccc(CN(C)C[C@@H]2Oc3ccc(NC(=O)Nc4ccc(C(F)(F)F)cc4)cc3C(=O)N([C@@H](C)CO)C[C@@H]2C)cc1	28	1	100*	-5
OC1(/C=C/CN2CCCCC2)CCCCC1	12	0	-2	9
Cc1ccc(S(=O)(=O)N(C)C[C@@H]2Oc3c(NC(=O)c4ccc(-c5nccs5)cc4)cccc3C(=O)N([C@H](C)CO)C[C@@H]2C)cc1	-7	-4	82*	29
COc1cccc(OC)c1C(=O)Nc1cccc(-c2nc3ncccc3o2)c1	.	.	13	-18
N#CC1CN(CCc2ccccc2)CN(CCc2ccccc2)C1	69*	-6	111*	19
C=C(C)[C@@H]1CC[C@]2(C(=O)O)CC[C@]3(C)[C@H](CCC4[C@@]5(C)CCC(=O)C(C)(C)C5C(O)C[C@]43C)C12 (some centres not stated)	-21	-2	104*	38
C=CCc1c(C)nc(OCC(=O)OCC)c(C#N)c1C	17	2	12	-18
C[C@@H]1CN([C@H](C)CO)C(=O)c2cccc(NC(=O)Nc3ccc(C(F)(F)F)cc3)c2O[C@@H]1CN(C)Cc1ccc(C(F)(F)F)cc1	33	-3	111*	6
COC(=O)c1ccc(C)c(NC(=O)CN(c2ccc(Cl)c(Cl)c2)S(C)(=O)=O)c1	.	-2	108*	22
C[C@@H]1CN([C@@H](C)CO)C(=O)Cc2cc(NC(=O)Nc3ccccc3)ccc2O[C@@H]1CN(C)Cc1ccccc1	-5	1	23	1
CCOC(=O)c1ccccc1NC(=O)C(C)Oc1cc(C)c(Cl)c(C)c1 (configuration not stated)	.	.	35	-7
COc1ccc(C2C(C#N)=C(N)Oc3n[nH]c(-c4ccccc4)c32)cc1CSc1ccccn1 (configuration not stated)	.	.	17	-1
COC(=O)c1ccccc1NC(=O)COc1ccc(C)cc1C	.	-1	2	25
C[C@H](CO)N1C[C@H](C)[C@@H](CN(C)C(=O)NC2CCCCC2)Oc2c(NC(=O)Nc3ccc(C(F)(F)F)cc3)cccc2C1=O	-44	-2	85*	-6
CC1CCCC[C@H]2C(=O)C=C[C@H](O)[C@@H]2CC(=O)O1 (some centres not stated)	36	-16	108*	41
C[C@@H]1CN([C@@H](C)CO)C(=O)c2cc(NC(=O)Nc3ccc(F)cc3)ccc2O[C@@H]1CN(C)Cc1ccc(C(F)(F)F)cc1	.	-1	105*	63
Cc1nc2ccccc2cc1C(N)=O	.	0	-30	-36
CC(C)NC(=O)Nc1ccc2c(c1)CC(=O)N([C@@H](C)CO)C[C@H](C)[C@@H](CN(C)Cc1ccc(C(=O)Nc3ccccc3N)cc1)O2	.	-1	24	-27
CC(C)C[C@@H](NC(=O)OCC1c2ccccc2-c2ccccc21)C(=O)O	-150	.	-5	-55
C[C@@H]1CN([C@H](C)CO)C(=O)c2cccc(NC(=O)Nc3cccc4ccccc34)c2O[C@@H]1CN(C)Cc1ccc(-c2ccccc2)cc1	-41	-4	107*	13
